Experimental data published in PubChem BioAssay (Tox21).
Inconclusive results are not listed. Activity calls are given as the source filed them. Unless noted, the call rests on the fitted dose curve; in most records, active means well fitted curve in the direction sought with a large enough effect in the repeat runs; inconclusive means weak or mixed curves; inactive means no such curve, though single readings can be large; an effect the other way counts as inactive or inconclusive.

How the values were obtained:
[1] = target: Thyrotropin receptor (Homo sapiens) (UniProt P16473); assay: qHTS assay to identify small molecule agonists of the thyroid stimulating hormone receptor (TSHR) signaling pathway (AID 1224843; calls by dose curve; further: nearly all actives have a fitted effect of over 45% in size)
Chain of Thyrotropin receptor (Homo sapiens) (P16473 whole entry, looked up): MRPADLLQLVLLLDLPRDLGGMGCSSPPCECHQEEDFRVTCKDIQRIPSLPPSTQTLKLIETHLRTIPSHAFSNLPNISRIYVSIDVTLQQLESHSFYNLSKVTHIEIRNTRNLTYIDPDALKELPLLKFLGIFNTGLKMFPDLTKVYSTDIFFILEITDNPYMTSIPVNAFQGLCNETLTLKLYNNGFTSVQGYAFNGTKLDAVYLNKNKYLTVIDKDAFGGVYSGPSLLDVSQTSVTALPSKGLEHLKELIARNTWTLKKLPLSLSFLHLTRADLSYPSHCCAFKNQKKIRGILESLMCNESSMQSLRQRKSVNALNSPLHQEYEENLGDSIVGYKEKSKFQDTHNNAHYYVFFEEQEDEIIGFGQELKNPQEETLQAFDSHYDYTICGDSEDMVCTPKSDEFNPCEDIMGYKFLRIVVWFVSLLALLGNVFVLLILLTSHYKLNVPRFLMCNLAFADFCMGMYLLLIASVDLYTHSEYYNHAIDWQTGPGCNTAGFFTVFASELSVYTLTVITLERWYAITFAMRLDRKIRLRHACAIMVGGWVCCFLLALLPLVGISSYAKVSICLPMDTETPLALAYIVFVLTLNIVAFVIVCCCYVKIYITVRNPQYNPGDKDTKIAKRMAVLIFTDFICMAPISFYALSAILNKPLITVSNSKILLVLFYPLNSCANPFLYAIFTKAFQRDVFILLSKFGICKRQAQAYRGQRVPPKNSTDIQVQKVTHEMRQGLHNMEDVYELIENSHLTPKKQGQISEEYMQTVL
Procedure, shortened: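 Steps: seed 800 TSHR-HEK293 cells per well; add test compound and hold 30 min at ambient temperature; dispense cAMP-d2 then anti-cAMP cryptate; incubate 1 h at ambient; measure fluorescence intensity.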

[2] = qHTS assay to identify small molecule agonists of the hypoxia (HIF-1) signaling pathway - cell viability counter screen (AID 1224844; calls by dose curve; further: nearly all actives have a fitted effect of over 50% in size)
Procedure, shortened: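 ME-180 HRE-bla cells, 2,000/well, 0.5% dialyzed FBS; 5 hr settle, 17 hr compound at 37C/5% CO2; CCF4-AM reporter read first, then CellTiter-Glo luminescence after 30 min RT.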

[3] = qHTS assay to identify small molecule agonists of H2AX (AID 1224845; active means well fitted activation curve with a large enough effect in the signal ratio in the repeat runs, not every such curve was filed as active; the % refers to the signal ratio; further: potency means the concentration at half of the fitted maximal effect)
Procedure, shortened: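 Wild-type CHO-K1 cells, plated overnight, exposed 3hr at 37C to 15 concentrations (0.76% DMSO final). Lysed, then HTRF anti-pH2AX (S139) cryptate and anti-H2AX-d2 antibodies, 24 hr room temperature; 665/620 nm emission read.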

[4] = qHTS assay to identify small molecule agonists of the hypoxia (HIF-1) signaling pathway (AID 1224846; active means well fitted activation curve with a large enough effect in the signal ratio in the repeat runs, not every such curve was filed as active; the % refers to the signal ratio)
Procedure, shortened: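 Cell line: CellSensor HRE-bla ME-180; 2,000 cells/well; 0.5% dialyzed FBS; 5 h preincubation; DMSO compound pin transfer; 17 h, 37C, 5% CO2; CCF4-AM added; bla FRET signal scored for activation.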

[5] = qHTS RealTime-Glo MT Cell Viability Assay in HepG2 cells - 24 hour (AID 1224867); further: nearly all actives have a fitted effect of over 50% in size
Procedure, shortened: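 Tox21 10K library screened in qHTS format on HepG2 cells carrying RealTime-Glo reagents. Compounds were added after a 5 h preincubation, and the luminescent signal from continuous culture was measured repeatedly during 40 h treatment.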

[6] = A CellTox Green Cytotoxicity Assay to monitor cytotoxicity in HEK293 cells - 0 hour (AID 1224869); further: nearly all actives have a fitted effect of over 50% in size
Procedure, shortened: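 Nonlytic real-time cytotoxicity: HEK293 + CellTox Green reagent plated, 5 h preincubation, pintool compound addition (23 nL in DMSO), 37 C for 40 h, fluorescence measured at successive time points.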

[7] = qHTS assay to identify small molecule antagonists of the estrogen related receptor (ERR) signaling pathway from Tox21 library (AID 1224848); further: nearly all actives have a fitted effect of over 50% in size
Procedure, shortened: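 Luminescent reporter read-out (ONE-Glo) from NTP's ERR cell line after 18 h treatment at 37 C with DMSO-dissolved Tox21 compounds; cells pre-plated 6 h beforehand at 2,000 per well.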

[8] = qHTS RealTime-Glo MT Cell Viability Assay in HEK293 cells - 32 hour (AID 1224868)
Procedure, shortened: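 Luminescence generated by NanoLuc from substrate produced by living HEK293 cells served as the viability signal. Each value reflects the reading at its stated time point during continuous 40 h compound exposure at 37 C.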

[9] = qHTS assay to identify small molecule agonists of H2AX - cell viability counter screen (AID 1224847; calls by dose curve; further: top concentration of the series differs between compounds; nearly all actives have a fitted effect of over 30% in size)
Procedure, shortened: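 CHO-K1 cells plated overnight at 37C, then exposed 3 h at 37C to compounds at 15 concentrations (0.76% DMSO final). Viability by CellTiter-Glo luminescence after 30 min at room temperature.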

[10] = qHTS assay to identify small molecule agonists of the estrogen related receptor (ERR) signaling pathway from Tox21 library (AID 1224849; calls by dose curve; further: nearly all actives have a fitted effect of over 15% in size); conditions: ERR reporter cell line, ONE-Glo luciferase, 18 h; at 92.4 µM (top of the series) unless noted
Procedure, shortened: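 ERR cells, 6 h pre-incubation 37 C/5% CO2; cpd in DMSO pinned; 18 h 37 C; ONE-Glo added, 30 min RT; luminescence read. Agonist mode, qHTS.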
On the % scale 0 is the no-effect control and ±100 the full control effect.

CCN(CC)CCOc1ccc(Cc2ccccc2)cc1
inactive: Potency [1] | Potency [2] | Potency [3] | outcome [4] | Potency [5] | Potency [6]

CC(C)OC(C)C
inactive: Potency [1] | Potency [2] | Potency [3] | outcome [4] | Potency [7] | Potency [5] | Potency [8] | Potency [6]

NC/C=C/C(=O)O
inactive: Potency [1] | Potency [2] | Potency [3] | Potency [9] | Potency [7] | Potency [8]

O=S(=O)(O)C(F)(F)F
inactive: Potency [1] | Potency [2] | Potency [3] | outcome [4] | Potency [7] | activity change, positive = activation [10] 4.04% | Potency [5] | Potency [8] | Potency [6]

CC(=O)O[C@H]1CC[C@@]2(C)C(=CC[C@@H]3[C@@H]2CC[C@]2(C)C(C(C)=O)=CC[C@@H]32)C1
inactive: Potency [1] | Potency [2] | Potency [3] | outcome [4] | Potency [5] | Potency [6]

O=C(C(Cl)Cl)N1CCOC12CCCCC2
inactive: Potency [1] | Potency [2] | Potency [3] | outcome [4] | Potency [7] | activity change, positive = activation [10] -5.71% | Potency [5] | Potency [8] | Potency [6]

FC(F)(F)C(Cl)(Cl)Cl
inactive: Potency [1] | Potency [2] | Potency [3] | outcome [4] | Potency [5] | Potency [8] | Potency [6]

COC(=O)N[C@H](C(=O)N[C@@H](Cc1ccccc1)[C@@H](O)CN(Cc1ccc(-c2ccccn2)cc1)NC(=O)[C@@H](NC(=O)OC)C(C)(C)C)C(C)(C)C
active: Potency [3] 24.7 µM
inactive: Potency [1] | Potency [2] | outcome [4] | Potency [9] | Potency [6]

OCc1ccccc1O
inactive: Potency [1] | Potency [2] | Potency [3] | outcome [4] | Potency [5] | Potency [6]

N#CSCC(=O)O
inactive: Potency [1] | Potency [2] | Potency [3] | outcome [4] | Potency [7] | activity change, positive = activation [10] 4.98% [at 42.5 µM] | Potency [5] | Potency [8] | Potency [6]

C=CCc1cc(OC)c(O)c(C(=O)NCCO)c1
inactive: Potency [1] | Potency [2] | Potency [3] | outcome [4] | Potency [9] | Potency [8] | Potency [6]

c1ccc(CN(CC2=NCCN2)c2ccccc2)cc1
inactive: Potency [1] | Potency [2] | Potency [3] | Potency [9] | Potency [7] | activity change, positive = activation [10] -0.231% [at 42.5 µM] | Potency [5] | Potency [8] | Potency [6]

CCOc1ccc2nc(N)sc2c1
inactive: Potency [1] | Potency [2] | outcome [4] | Potency [7] | Potency [5] | Potency [8]

CCCCNc1ccc(C(=O)OCCN(CC)CC)cc1
inactive: Potency [1] | Potency [2] | outcome [4] | Potency [9] | Potency [7] | activity change, positive = activation [10] -11.3% [at 42.5 µM] | Potency [5] | Potency [6]

ClC(Cl)Cl
inactive: Potency [1] | Potency [9] | Potency [7] | activity change, positive = activation [10] -1.48% | Potency [5] | Potency [8] | Potency [6]

CN1CCN(N)CC1
inactive: Potency [1] | Potency [2] | Potency [3] | Potency [9] | Potency [8] | Potency [6]

CC1(C)O[C@@H]2C[C@H]3[C@@H]4CCC5=CC(=O)CC[C@]5(C)[C@@]4(F)[C@@H](O)C[C@]3(C)[C@]2(C(=O)CCl)O1
inactive: Potency [1] | Potency [3] | Potency [9] | Potency [5] | Potency [6]
